Some test systems named below: NCI-H23 lung; NCI-H226 lung; NCI-H322M lung; HOP-62 NSCLC; NCI-H460 lung; HOP-92 NSCLC; NCI-H522 lung; A549/ATCC NSCLC; 786-0 renal; COLO 205 colon; DU-145 prostate; K-562 leukemia; MALME-3M melanoma; MDA-MB-231 breast; RXF 393 renal; SF-268 CNS; SF-295 CNS; SF-539 CNS; UACC-257 melanoma; M14 melanoma.
What all share (assay): NCI-60 one-dose screen, 48 h (100 = growth as untreated, 0 = no growth, -100 = all killed)
Holding throughout (settings): 10 µM unless noted

About 83,000 compounds went through this panel and 20% of them were active in at least one assay; those are over-represented in the sample as a whole.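 Each cell line was grown in a 96-well plate and treated with one concentration of compound for 48 hours. Values below 10 were considered active.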 Unmarked numbers belong to inactive results. The source made the active and inactive calls.

Turning to `COc1cc2c(cc1-c1c(C)noc1C)ncc1nc(CN3CCOCC3)n([C@H](C)COC(F)F)c12`, the growth in the test with NCI-H23 lung is 45.4%; with NCI-H226 lung it was 58%; in the test with NCI-H322M lung, 38.5%; with HOP-62 NSCLC it was 16.6%; with NCI-H460 lung, 51.9%; in the test on HOP-92 NSCLC it was 5.85% (active). The growth in the test on NCI-H522 lung is -0.0255% (active); in the test with A549/ATCC NSCLC it was 37.6%; with 786-0 renal, 45.5%; with COLO 205 colon, 14.7%; in the test on DU-145 prostate, 62.2%; in the test with K-562 leukemia, 28%. The growth with MALME-3M melanoma was 37.8%; with MDA-MB-231 breast, 29.5%; with RXF 393 renal it was 35.1%; in the test with SF-268 CNS it was 55.2%; in the test on SF-295 CNS, 40.3%; in the test with SF-539 CNS, 35.1%. For the same compound, the growth in the test on UACC-257 melanoma was 26.3%; in the test with M14 melanoma it was 40.1%.
On to `O=C1OCC2=C1C(c1ccccc1)c1cc3c(cc1N2CCO)OCCO3` (stereo not given), for which the growth was 30.9% in the test with NCI-H23 lung; 15.8% in the test on NCI-H226 lung; 48.7% in the test with NCI-H322M lung; 27.3% in the test with HOP-62 NSCLC; 5.36% (active) in the test with NCI-H460 lung; 44.5% in the test on HOP-92 NSCLC. Also, the growth in the test with NCI-H522 lung is -47.4% (active); with A549/ATCC NSCLC it was 23.6%; in the test with 786-0 renal it was 20.8%; in the test with COLO 205 colon it was -47.6% (active); in the test with DU-145 prostate it was -9.9% (active); in the test on K-562 leukemia, 10.5%. In addition, the growth with MALME-3M melanoma is 67.1%; in the test on MDA-MB-231 breast, 14.2%; in the test with RXF 393 renal, 10.8%; in the test on SF-268 CNS, 32.1%; in the test on SF-295 CNS, 0.89% (active); with SF-539 CNS, -22.7% (active). Also, the figures for the growth with UACC-257 melanoma and in the test with M14 melanoma were 47.3% and -21.8% (active), respectively.
Take `O=S(=O)(Nc1cc(F)cc(F)c1)c1ccc(-c2cnc(C3CC3)o2)cc1`: the growth in the test with NCI-H23 lung is 63.7%; in the test on NCI-H226 lung, 48.2%; in the test on NCI-H322M lung it was 63.2%; with HOP-62 NSCLC, 40.9%; with NCI-H460 lung, 25.3%; in the test with HOP-92 NSCLC, 42.5%. The growth is 7.85% (active) with NCI-H522 lung; 46.7% with A549/ATCC NSCLC; 35.5% in the test with 786-0 renal; 40.1% with COLO 205 colon; 70.4% in the test with DU-145 prostate; 9.67% (active) in the test with K-562 leukemia. The growth with MALME-3M melanoma is 50.1%; with MDA-MB-231 breast it was 58.2%; with RXF 393 renal, 46.6%; in the test on SF-268 CNS it was 56.7%; in the test with SF-295 CNS it was 20.9%; with SF-539 CNS, 29.2%. Besides, the growth in the test with UACC-257 melanoma was 62.7%; in the test on M14 melanoma it was 16.5%.
As for `Cc1cc(Cl)nc(N2CCN(CCNc3ccnc4cc(Cl)ccc34)CC2)n1`, the growth in the test with NCI-H23 lung was 27.2%; with NCI-H226 lung it was 59.8%; in the test on NCI-H322M lung, 75.2%; with HOP-62 NSCLC, 68.2%; in the test with NCI-H460 lung, 48.3%; in the test with HOP-92 NSCLC, 27.9%. Besides, the growth in the test on NCI-H522 lung was 51.8%; in the test with A549/ATCC NSCLC, 58.2%; in the test on 786-0 renal, 49.1%; with COLO 205 colon, -50.1% (active); in the test on DU-145 prostate it was 66.6%; in the test on K-562 leukemia, 10.5%. Besides, the growth in the test with MALME-3M melanoma was 41.8%; in the test with MDA-MB-231 breast, 49.5%; with RXF 393 renal, 61.5%; in the test with SF-268 CNS, 72.2%; in the test with SF-295 CNS, 36.4%; with SF-539 CNS, 31.7%. The growth in the test with UACC-257 melanoma was 13.5%; in the test on M14 melanoma, 30.9%.
Turning to `COc1cc2c(c(OC)c1OC)C(=O)CC(c1cccc(C(=O)Nc3ccccc3Br)c1)O2` (stereo not given), the growth in the test with NCI-H23 lung is 102%; in the test on NCI-H226 lung, 86%; in the test on NCI-H322M lung, 98.1%; in the test on HOP-62 NSCLC, 97.1%; with NCI-H460 lung it was 110%; in the test on HOP-92 NSCLC, 68.4%. Also, the growth is 69.9% in the test with NCI-H522 lung; 97.8% in the test on A549/ATCC NSCLC; 88% with 786-0 renal; 95.4% with COLO 205 colon; 83.7% in the test with DU-145 prostate; 74.1% in the test with K-562 leukemia. In addition, the growth with MALME-3M melanoma was 99.6%; in the test with MDA-MB-231 breast, 91.1%; in the test on RXF 393 renal it was 110%; in the test with SF-268 CNS, 73.8%; in the test on SF-295 CNS it was 98.1%; in the test with SF-539 CNS it was 90.4%. Moreover, the growth was 92.7% in the test with UACC-257 melanoma and 91.1% in the test on M14 melanoma.
As to `C/C(=C(\c1ccc(OCCN2CCCCCC2)cc1)c1ccc(OC(=O)c2ccccc2)cc1)c1ccc(Cl)cc1`, the growth was 46.7% with NCI-H23 lung; 87.5% in the test on NCI-H226 lung; 71.7% with NCI-H322M lung; 71.7% in the test on HOP-62 NSCLC; 3.62% (active) with NCI-H460 lung; 56.2% in the test on HOP-92 NSCLC. The growth is 51% in the test with NCI-H522 lung; 39.1% in the test on A549/ATCC NSCLC; 21.8% in the test on 786-0 renal; 4.38% (active) in the test with COLO 205 colon; 66.1% in the test with DU-145 prostate; -4.61% (active) in the test with K-562 leukemia. The growth is 17.3% with MALME-3M melanoma; 51.1% in the test on MDA-MB-231 breast; 19% with RXF 393 renal; 43.1% with SF-268 CNS; 44.4% with SF-295 CNS; 58.5% in the test with SF-539 CNS. For the same compound, the growth with UACC-257 melanoma is -7.06% (active); in the test with M14 melanoma, 0.53% (active).
`C#CCOc1cccc(Nc2ncnc3c2ncn3C2CCN(C(=O)CCl)C2)c1` (stereo not given): the growth in the test with NCI-H23 lung is -23.1% (active); with NCI-H226 lung, 1.03% (active); in the test on NCI-H322M lung it was 87.2%; with HOP-62 NSCLC, 1.84% (active); with NCI-H460 lung it was 24.7%; with HOP-92 NSCLC, -84.5% (active). The growth is -61.3% (active) with NCI-H522 lung; 54.6% in the test on A549/ATCC NSCLC; -72.4% (active) in the test with 786-0 renal; -72.5% (active) in the test on COLO 205 colon; -95.4% (active) in the test with DU-145 prostate; 0.116% (active) in the test on K-562 leukemia. In addition, the growth is -84% (active) with MALME-3M melanoma; -61.2% (active) with MDA-MB-231 breast; -79.4% (active) in the test on RXF 393 renal; -31.6% (active) with SF-268 CNS; 53.4% in the test with SF-295 CNS; -68.5% (active) in the test on SF-539 CNS. Moreover, the growth with UACC-257 melanoma is 13.1%; in the test on M14 melanoma, -48.6% (active).

Source of the values: PubChem BioAssay (NCI).
